We go through 40 compounds from PubChem BioAssay (NCI).

Each structure is given as a SMILES string. This is part of a sample that, as a whole, favours compounds with a hit. Of some 83,000 tested, about 20% had one in any assay.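 Each cell line was grown in a 96-well plate and treated with one concentration of compound for 48 hours. Values below 10 were considered active.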 Active and inactive are the calls of the source.

The test system of this experiment is HL-60(TB) leukemia. Nature of the experiment: NCI-60 one-dose screen, 48 h (100 = growth as untreated, 0 = no growth, -100 = all killed). The following applies: 10 µM unless noted.
For the compound `Cc1cc2c(C(=O)NCC#N)cccc2n1-c1nc2c(c(NCc3ccccc3)n1)CCCC2`, the growth was -23.5% (active). The same measure for `CCCCCCCCCCCCCC1=NCC[N+]1(CCO)Cc1ccccc1` (stereo not given): -63.8% (active). The same measure for `O=S(=O)(NCCNc1nccc(-c2c(-c3ccc(O)cc3)nc3sccn23)n1)c1cccc2ccccc12`: 90.3% (inactive). In the case of `COc1nc2c(c(=O)n1C)N=C1c3ccccc3C(=O)C1C(c1ccccc1)N2` (stereo not given), the growth is 112% (inactive). The same measure for `CCCCCCCCCc1ccc(OC(C)=O)cc1`: 108% (inactive). The same measure for `NC(=O)c1cc(I)ccc1NC(=O)COc1ccccc1`: -20.5% (active); for `COC(=O)C1CCc2sc3ncnc(Nc4cn[nH]c4C(=O)Nc4ccc(CN5CCN(C)CC5)cc4)c3c21` (stereo not given): -28.8% (active).

Regarding `S=C1SCC(c2ccccc2)S1` (stereo not given), the growth was 108% (inactive). On to `CN(C)C(=O)c1cc2cnc(Nc3ccc(-c4csc5c(=S)cc(N6CCOCC6)oc45)cc3)nc2n1C1CCCC1`, for which the growth is -30.6% (active). The same measure for `CCCCCCCCN(CCCCCCCC)C(=O)CCl`: 105% (inactive); for `CCOC(=O)c1cnc2c(C)cccc2c1Nc1ccc(C(C)=O)cc1`: -43.5% (active). The same measure for `CCN(Cc1ccccc1)c1ccc(SC#N)cc1`: 20.3% (inactive); for `NS(=O)(=O)c1ccc(N=Nc2ccc(-c3nn4cc(-c5ccccc5)nc4s3)cc2)cc1`: 91.5% (inactive); for `Cn1cnc(-c2cc3nccc(Oc4ccc(NC(=S)NC(=O)Cc5ccccc5)cc4F)c3s2)c1`: 80% (inactive). The same measure for `Cc1oc2c(Cc3ccc(NC(=O)c4ccc(Cl)cc4)cc3)ncnc2c1C(=O)NO`: 87.9% (inactive); for `C=CCn1c(SCC(=O)Nc2ccc(/C(C)=N/O)cc2)nnc1-c1cc(-c2ccc(S(N)(=O)=O)cc2)nc2ccccc12`: 7.74% (active). For the compound `CC[C@H](C)[C@H](NC(=O)[C@H](CCCNC(=N)N)NC(=O)[C@H](Cc1c[nH]c2ccccc12)NC(=O)[C@@H](NC(=O)[C@H](CCCCN)NC(=O)[C@H](CCCCN)NC(=O)[C@@H](NC(=O)[C@@H](NC(=O)[C@@H](NC(=O)[C@H](CCCCN)NC(=O)[C@H](Cc1ccccc1)NC(=O)[C@H](CCCCN)NC(=O)[C@H](CCCCN)NC(=O)[C@H](Cc1ccccc1)NC(=O)[C@@H](NC(=O)[C@@H](N)CCCCN)[C@@H](C)CC)[C@@H](C)O)[C@@H](C)CC)[C@@H](C)CC)C(C)C)C(=O)N[C@@H](Cc1ccccc1)C(=O)NCC(=O)N[C@@H](CCCNC(=N)N)C(=O)N[C@@H](Cc1ccccc1)C(N)=O`, the growth was 14.9% (inactive).

With `N#CC1=C(N)Oc2c(c(N)nn2-c2ccccc2)C1c1ccc(Cl)cc1` (stereo not given), the growth was 110% (inactive).

Take `O=C(N/N=C/c1ccccc1SSc1ccccc1/C=N/NC(=O)c1ccccc1)c1ccccc1`: the growth is 3.4% (active). The same measure for `CC[C@@](C)(NC(=O)[C@H](C)NC(=O)CCNC(=O)C(C)(C)NC(=O)[C@H](C)NC(=O)[C@@H]1CCCN1C(=O)[C@@](C)(CC)NC(=O)[C@H](Cc1ccccc1)NC(=O)C1CCCN1C(=O)C(C)(C)NC(=O)C1CCCN1C(=O)C(C)(C)NC(C)=O)C(=O)NCCC(=O)N[C@@H](CC(C)C)C(=O)NC(C)(C)C(=O)NCCC(=O)N[C@@H](CC(C)C)C(=O)NC(C)(C)C(=O)NC(C)(C)C(=O)N[C@@H](CC(C)C)C(=O)NCCC(=O)NCO` (stereo not given in full): -62.3% (active). The same measure for `CCOC(=O)/C(=C/c1ccc(OC)cc1)N(CC)CC`: 98% (inactive). The same measure for `Cn1nc(C(F)(F)F)c(-c2cc(C(F)(F)F)cc(C(F)(F)F)c2)c1-c1ccc(OCc2ccc(Cl)cc2)cc1O`: -39.9% (active). For `O=C1/C(=C/c2cn(-c3ccccc3)nc2-c2ccccc2)SC(=S)N1C1CCCCC1`, the growth is 116% (inactive).

For the compound `N#Cc1c(-c2ccc(Br)cc2)nc2c(N=Nc3ccc(S(N)(=O)=O)cc3)c(N)nn2c1N`, the growth is 38.1% (inactive). As for `CC[C@]1(O)C[C@@H]2CN(CCc3c([nH]c4ccccc34)[C@@](C(=O)OC)(c3cc4c(cc3OC)N(C)[C@H]3[C@@](O)(C(=O)OC)[C@H](OC(C)=O)[C@]5(CC)C=CCN6CC[C@]43[C@@H]65)C2)C1`, the growth was -7.59% (active). The same measure for `O=S(=O)(c1cccc(NC2=Nc3cccc4cccc2c34)c1)N1CCCC1`: 60.8% (inactive); for `CN1CCN(CCOc2ccc(-c3cnc4c(-c5cccc(F)c5)cnn4c3)cc2)CC1`: 10.7% (inactive); for `COc1ccc(C2[C@@H](c3ccccc3)C(=O)N2c2cc(OC)c(OC)c(OC)c2)cc1F` (stereo not given in full): -50.3% (active).

As for `COc1cccc(NC(=O)c2sc3nc(C)c(C(O)c4ccccc4)cc3c2N)c1` (stereo not given), the growth is -52% (active). Turning to `COc1ncc(-c2ccc3ncnc(Nc4cccc(Cl)c4)c3c2)cc1NS(=O)(=O)CCN1CCOCC1`, the growth was 23.9% (inactive).

Take `COc1cc(NCCCCCNC(C)(C)C)c2ncccc2c1`: the growth is 128% (inactive). The same measure for `Cc1ccc(Nc2ccc(Nc3ccc(C)cc3)c3c2C(=O)c2cccc(O)c2C3=O)cc1`: 94.3% (inactive); for `O=C(O)c1ccccc1Oc1cc(-c2ccco2)nc(OCCN2CCOCC2)n1`: 105% (inactive).

Turning to `Oc1ccccc1/C=N/NC(=S)NC1CC2C=CC1C2` (stereo not given), the growth was 58.3% (inactive).

`COc1ccc(CN2CCCC(C(=O)c3ccc(C(F)(F)F)cc3)C2)c(O)c1` (stereo not given): the growth is 17% (inactive). The same measure for `CC(C)(C)c1ccc(Cn2c(-c3nonc3N)nc3ccccc32)cc1`: 51.4% (inactive). For the compound `COc1cc2c3c(c1O)-c1ccccc1[C@@H]1OC(=O)N(CC2)[C@H]31`, the growth is 112% (inactive). The same measure for `CCN(CC)C(=O)CCCCCn1c2ccccc2c2c3c(c4c5ccccc5[nH]c4c21)C(=O)N(O)C3=O`: 21.8% (inactive); for `O=C(/C=C\c1ccc(OCCCCCC[P+](c2ccccc2)(c2ccccc2)c2ccccc2)cc1)c1ccc2c(c1)OCCO2`: -13.2% (active). The same measure for `FCc1ncc(-c2ccc(C(F)(F)F)cc2)c(NC2CCCCCC2)n1`: -25.6% [100 µM] (active).
